HepG2 tox-1: qHTS for Inhibitors of TGF-b: Cytotox Counterscreen; HepG2 CAGA-GFP viability, ATP luminescence, 18 h; Potency, µM (top dose mostly 46.1 µM), hits mostly cytotoxic; 0.76% of 410,000 active; AID 588856, 2011
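HepG2 CAGA-GFP cells (1000/well, DMEM with 1% FBS) received compound, then TGF-beta at 500 pg/mL final, and were incubated 18 hours at 37 degrees C. Viability was read by CellTiter-Glo luminescence. Media-only wells were set as complete cell-killing and DMSO as no toxicity.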
HT1080NT lethal: qHTS for induction of synthetic lethality in tumor cells producing 2HG: qHTS for the HT-1080-NT fibrosarcoma cell line. 1.6% of 360,000 active. HT-1080-NT fibrosarcoma viability, CellTiter-Glo ATP luminescence, 48 h. Potency, µM (highest dose often 46.1 µM), actives largely listed as cytotoxic. AID 686970, 2013;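 also: NT is the 2HG producing partner of a matched IDH1 knockdown line; nearly all actives have a fitted effect of over 55% in size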
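Viability by CellTiter-Glo luminescence after 48 h compound exposure at 37C of HT-1080-NT cells (750/well, RPMI, 5% FBS). % activity scaled between DMSO wells and medium-only wells, then curve-fitted and categorized by curve class.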
Giardia killer: Small Molecules that selectively kill Giardia lamblia: qHTS | activity change, % at 7.66 µM, hits read low | 0.15% of 340,000 active | Giardia lamblia trophozoite viability | AID 540267, 2011; in the data active = activity change below about -80%; inconclusive = between about -30% and that limit;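 also: parasites exposed to compound for two days anaerobically before the ATP read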
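Each well holds 100 Giardia trophozoites and compound. After two days (48 hrs) at 37 deg C in anaerobic conditions, ATP is quantified by luminescence.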
HT1080 IDH1KD tx: qHTS for induction of synthetic lethality in tumor cells producing 2HG: qHTS for the HT-1080-IDH1KD cell line; HT-1080 IDH1 knockdown viability, ATP luminescence, 48 h; Potency, µM (highest dose often 46.1 µM), hits mostly cytotoxic; 2% of 360,000 active
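CellTiter-Glo luminescence after 48 h compound exposure at 37 degrees C of IDH1-knockdown HT-1080 cells in 5% FBS RPMI. %Activity scaled between DMSO wells and cell-free media wells, with curves fitted and assigned curve classes.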
TGFb inhibitor: qHTS for Inhibitors of TGF-b | Potency, µM (top dose mostly 46.1 µM), actives largely listed as inhibitors | AID 588855, 2011 | HepG2 CAGA-GFP TGF-b/SMAD3 reporter, GFP fluorescence, 18 h; TGF-beta stimulated, 500 pg/mL final | 1.2% of 410,000 active; also: nearly all actives have a fitted effect of over 65% in size
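TGF-beta reporter screen: HEPG2 CAGA-GFP, 1% FBS, 500 pg/mL TGF-beta final, 18 h; per-cell GFP summed per well; curves fitted and categorized by class.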
IL-1B inflam inh: qHTS for Inhibitors of Inflammasome Signaling: IL-1-beta AlphaLISA Primary Screen. 4.7% of 360,000 active. THP-1 LPS/ATP IL-1B secretion, AlphaLISA, 16 h; active compounds read low. activity change, % at 57.5 µM; in the data active = activity change below about -50%; inconclusive = mostly about -30% to -49%
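THP-1 cells pretreated 1 hr with compounds (up to 57.5 uM final), then stimulated with LPS (250 ng/mL final) plus ATP (1.25 mM final); secreted IL-1B measured by AlphaLISA after 16 hr, decreased signal indicating inhibition.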
TGFb CAGA inh: qHTS for Inhibitors of TGF-b: Confirmation of Cherry Picks. 63% of 1,600 active. HepG2 CAGA-GFP TGF-b reporter, GFP fluorescence, 18 h; cells stimulated with TGF-beta, 500 pg/mL. shares compounds with TGFb inhibitor. Potency, µM (series often up to 46.1 µM), usual class: inhibitors. AID 720534, 2013; also: nearly all actives have a fitted effect of over 65% in size
HepG2 tox-2: qHTS for Inhibitors of TGF-b: Cytotox Counterscreen for Cherry Picks. shares compounds with TGFb inhibitor. AID 720535, 2013. Potency, µM (doses to about 46.1 µM), hits mostly inhibitors. 27% of 1,600 active. HepG2 CAGA-GFP viability, ATP luminescence, 18 h; cells stimulated with TGF-beta, 500 pg/mL; also: nearly all actives have a fitted effect of over 70% in size
CCL64 TGFb inh: qHTS for Inhibitors of TGF-b: CCL64 Cells Orthogonal Assay for Cherry Picks; shares compounds with TGFb inhibitor; CCL64 CAGA-GFP reporter, TGF-b stimulated, GFP fluorescence, 18 h; Potency, µM (top dose mostly 46.1 µM), actives largely listed as inhibitors; 41% of 1,600 active; AID 720536, 2013; also: nearly all actives have a fitted effect of over 65% in size
TGFb COP inh: qHTS for Inhibitors of TGF-b: Hit Validation in HepG2 Cells using COP promoter. Potency, µM (titrated, usually from 46.1 µM), most hits filed as inhibitors. HepG2 COP-GFP TGF-b reporter, GFP fluorescence, 18 h; cells stimulated by added recombinant TGF-beta. 3% of 1,600 active. AID 720537, 2013. shares compounds with TGFb inhibitor; also: nearly all actives have a fitted effect of over 70% in size
Hits are given with their value; i = inactive; ? = inconclusive; nt = no result given; [ ] = dose if it differs, or a comment. Rows were chosen to be rich in hits. Some 6.5% of all compounds tested hit in one or more screens of this group. Unless noted, calls follow the shape of the dose curve; as a rule, active = well fitted curve in the direction sought with a large enough effect; inconclusive = small, poorly fitted or top-dose-only effect, or another doubt; inactive = no such curve, though single readings can be large; an effect the other way counts as inactive or inconclusive.

SMILES	HepG2 tox-1	HT1080NT lethal	Giardia killer	HT1080 IDH1KD tx	TGFb inhibitor	IL-1B inflam inh	TGFb CAGA inh	HepG2 tox-2	CCL64 TGFb inh	TGFb COP inh
CCc1noc(C)c1C(=O)NNC(=O)c1nn(C)c(=O)c2ccccc12	i	i	i	i	i	i	nt	nt	nt	nt
O=C(OCc1ccccc1)N(CCCCN(CCCNCc1ccccc1)C(=O)OCc1ccccc1)CCCNCc1ccccc1	5.6µM	?	i	?	5µM	i	13µM	8.2µM	?	?
CC(C)C[C@@H](CN1CCC[C@@H]1CN1C(=S)NC[C@@H]1Cc1ccc(O)cc1)N1C[C@H](Cc2ccc(O)cc2)N(CC2CCCCCC2)C1=S	i	?	nt	18µM	4.5µM	-82	18µM	18µM	8.2µM	i
CN(C(=O)c1ccc(F)cc1)c1ccccc1C(=O)NCc1ccccc1	i	i	i	i	i	i	nt	nt	nt	nt
C/C(=C\c1cccc(Cl)c1Cl)C(=O)c1c(C)cc(C)[nH]c1=O	i	i	i	i	i	i	nt	nt	nt	nt
C#CCN1C=C(C(=O)OCC)C(C)NS1(=O)=O (stereo unspecified)	i	i	i	i	i	i	nt	nt	nt	nt
COc1ccc(CNC(=O)c2cccc(-c3ccc(C)c4ccccc34)n2)cc1	i	?	i	?	20µM	i	?	?	?	i
O=C(NCCc1cccnc1)c1cc(COc2ccc(F)cc2Cl)on1	i	?	i	15µM	13µM	i	?	i	?	i
O=c1c2ccccc2c(=O)n(Cc2ccccc2)n1Cc1ccccc1	i	i	i	i	11µM	i	?	i	18µM	?
CCCn1c(O)c(/C=C2\C=NN=C2c2ccccc2)sc1=S	i	i	i	i	i	?	nt	nt	nt	nt
C=CCn1c(NCCO)nc2c1c(=O)n(C)c(=O)n2C	i	i	i	i	i	i	nt	nt	nt	nt
CC(C)NC(=O)N(C)C[C@H]1Oc2ccc(NS(=O)(=O)c3ccc(Cl)cc3)cc2CC(=O)N([C@@H](C)CO)C[C@@H]1C	i	i	i	i	?	i	i	i	i	i
COc1ccc(CCNC(=O)CCc2c(C)nc3c(c(C)nn3-c3ccc(C)c(C)c3)c2C)cc1OC	i	nt	nt	nt	i	nt	nt	nt	nt	nt
Oc1c(N=Nc2nn[nH]n2)ccc2ccccc12	5.6µM	?	nt	?	4.5µM	i	7.3µM	15µM	21µM	?
O=C(NC(=S)Nc1ccc(O)cc1)c1ccccc1Cl	i	i	i	i	i	i	nt	nt	nt	nt
Cc1ccc2cc(C(c3nnnn3C3CCCC3)N(Cc3ccccc3)Cc3ccco3)c(=O)[nH]c2c1 (stereo unspecified)	i	i	i	i	?	i	nt	nt	nt	nt
Cc1cccc(COCC(Cc2ccccc2)N2CCN(C(=O)c3cc(Cl)cc(Cl)c3)CCC2=O)c1 (stereo unspecified)	i	?	i	?	13µM	-64	8.2µM	?	13µM	i
C[C@]12c3[nH]c4cc(-c5ccco5)ccc4c3CCN1C(=O)[C@@H](CC(=O)NCCc1ccccn1)C[C@@H]2C(=O)N1CCCCC1	i	i	i	i	?	-108	?	i	i	i
CN(C)c1cccc(/C=C(\C#N)c2ccccc2)c1	i	?	i	3.3µM	13µM	i	?	i	?	i
O=C(Cn1nc(C(F)(F)F)c2c1CCC2)NC1CCCCC1	i	i	i	i	i	i	nt	nt	nt	nt
O=C(Nn1c(SCc2ccc(F)cc2)nc2ccsc2c1=O)c1ccccc1	i	i	i	i	11µM	i	16µM	?	?	i
CCOC(=O)N=Nc1c2ccccc2c2nc3no[nH]c3nc12	0.79µM	1.2µM	-96	1µM	0.71µM	-103	0.65µM	0.73µM	1.3µM	0.73µM
COc1ccc(NC(=O)CSc2nc(-c3ccco3)cc(C(F)(F)F)n2)cc1Cl	i	nt	nt	nt	i	nt	nt	nt	nt	nt
COc1ccc(N(C(=O)c2ccccc2C)S(=O)(=O)c2ccc(C)cc2)cc1	i	nt	nt	nt	i	nt	nt	nt	nt	nt
COc1ccc(C2c3c4c(n(C)c3CCN2C)CCN(C)C4c2ccc(OC)cc2)cc1 (stereo unspecified)	i	?	i	?	i	-55	nt	nt	nt	nt
SMILES	HepG2 tox-1	HT1080NT lethal	Giardia killer	HT1080 IDH1KD tx	TGFb inhibitor	IL-1B inflam inh	TGFb CAGA inh	HepG2 tox-2	CCL64 TGFb inh	TGFb COP inh
CCCc1cc2c(cc1NC(=O)c1ccco1)OCO2	i	i	i	i	?	i	i	i	i	i
CCOc1ccc(NC(=O)c2oc3ccccc3c2NC(=O)Cc2ccc(OC)c(OC)c2)cc1	i	nt	nt	nt	i	nt	nt	nt	nt	nt
O=C(Nc1ccccc1N1CCCCC1)c1ncoc1-c1ccc(F)cc1	i	i	i	?	i	i	nt	nt	nt	nt
COC(=O)[C@]12CCCCC=C1N(Cc1ccccc1)C(=O)[C@H](CC(=O)NCc1cccc3ccccc13)C2	nt	?	nt	?	nt	i	nt	nt	nt	nt
COC(=O)[C@@]1(C(C)C)N=C(c2cc(OC)c(OC)c(OC)c2)[C@]2(O1)C(=O)N(Cc1ccc(OC)cc1)c1ccc(Br)cc12	nt	i	nt	i	nt	i	nt	nt	nt	nt
C/C=C1\COC(C(=O)NCc2ccccn2)(C(F)(F)F)C=C1C=C(C)C (stereo unspecified)	i	nt	i	nt	i	nt	nt	nt	nt	nt
O=C(c1ccc(Cl)c(Cl)c1)N1CCC(=O)N(C(COCc2ccc(Cl)cc2)Cc2ccccc2)CC1 (stereo unspecified)	i	i	i	?	10µM	-73	21µM	?	?	i
CC1CCC2(CC1)NC(=O)N(CC(=O)Nc1ccc3c(c1)OCO3)C2=O (stereo unspecified)	i	i	i	i	i	i	nt	nt	nt	nt
Cc1ccc(CCNC(=O)C2CCCN(S(=O)(=O)c3c(C)noc3/C=C/N(C)C)C2)cc1 (stereo unspecified)	i	i	i	i	i	i	nt	nt	nt	nt
Cc1ccc(Cl)cc1NC(=O)c1cc2ccccc2cc1O	i	4.1µM	i	?	3.5µM	-90	2.6µM	7.3µM	4.1µM	i
CC1CCC(C(C)C)C(OC(=O)CSc2nc(N)cc(=O)[nH]2)C1 (stereo unspecified)	i	i	i	i	i	i	nt	nt	nt	nt
COc1ccc(S(=O)(=O)N2CCOCC2)cc1NC(=O)CSc1nnc(N)s1	i	i	i	i	?	i	i	i	i	i

Source: PubChem BioAssay
